Shown is part of a subset that was picked to be rich in hits.
ERK EGF inh = qHTS Assay for Inhibitors of the ERK Signaling Pathway using a Homogeneous Screening Assay; Stimulation with EGF; actives 0.41% (n = 130,000); Potency, µM (series often up to 11.5 µM), without a hit: at the top dose activity change, negative = inhibition, hits mostly inhibitors; AID 1454, 2008; HEK293-V1b, EGF-stimulated phospho-ERK AlphaScreen; active means well fitted inhibition curve with a large enough effect;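 further: plate controls were stimulated vehicle wells for no effect and unstimulated vehicle basal for full effect; nearly all actives have a fitted effect of over 55% in size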
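Concentration-response of compounds against EGF-driven ERK phosphorylation in V1b-expressing HEK293 cells; 30 min preincubation, 5 min EGF, AlphaScreen detection; Normalized to DMSO basal and 25 nM EGF.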
Active calls of the source: *; ! = repeats disagree; [ ] = another dose, or the depositor's remark. Potency means the concentration at half of the fitted maximal effect.

SMILES	ERK EGF inh
CN(C(=O)Cc1ccc(Cl)c(Cl)c1)[C@H](CN1CCCC1)c1ccccc1	-4%
O[N+]1=CC=CCC1=S.On1ccccc1=S.[Zn]	20µM*
Cc1[nH]cnc1CCN	3%
O=C1C=C2C=CC3C[C@@]2(O1)C1CCCCN31 (some centres undefined)	2%
C[C@@H]1O[C@H](O[C@@H]2C[C@@H](O)[C@]3(CO)[C@H]4[C@H](O)C[C@]5(C)[C@@H](C6=CC(=O)OC6)CC[C@@]5(O)[C@@H]4CC[C@]3(O)C2)[C@@H](O)[C@H](O)[C@H]1O	-3%
CC1(C)C[C@H]2C=C(C=O)[C@]3(C=O)C[C@]3(C)[C@H]2C1	10µM*
C=CCN1CCC2(C)c3cc(O)ccc3C[C@H]1[C@H]2C	3%
CCN1C[C@@]2(COC(=O)c3ccccc3N3C(=O)CC(C)C3=O)CC[C@H](OC)[C@]34C5C[C@@H]6[C@@H](OC)C[C@@](O)(C5[C@H]6OC)[C@@](O)(C13)[C@@H](OC)C24 (some centres undefined)	6%
CN(C(=O)Cc1ccc(Cl)c(Cl)c1)[C@H](CN1CCCC1)c1cccc(N=C=S)c1	4%
CNc1ccc(C(=O)CC(O)CCC(C)C2OC(=O)CC(O)CC(=O)CC(O)CC(O)CC(O)CC(O)CC3(O)CC(O)C(C(=O)OC)C(CC(O[C@@H]4OC(C)C(O)C(N)C4O)/C=C/C=C/C=C/C=C/C=C/C=C/C=C/C2C)O3)cc1 (some centres undefined)	3%
C=C(CC1CC(O)[C@]2(C)OC3CC4OC5C[C@]6(C)O[C@]7(C)CCC8OC9C[C@]%10(C)OC%11C(C)=CC(=O)OC%11CC%10OC9C[C@@H](C)C8OC7CC6O[C@]5(C)C/C=C\C4OC3CC2O1)C(=O)O (some centres undefined)	-12%[57.5 µM]
CCCCCCCCCCCCC/C=C/[C@@H](O)[C@@H](N)COP(=O)([O-])OCC[N+](C)(C)C	-16%
Cc1ncc(CN2CC=C(c3ccccc3)CC2)c(N)n1	6%
CCOC(=O)C1C(C=C(C)C)C1(C)C (centres undefined)	27%
Cc1ccc(N2C(=O)NC(=O)/C(=C\c3cc(C)n(-c4sc5c(c4C#N)CCCC5)c3C)C2=O)cc1	0%
C#CCOS(=O)OC1CCCCC1Oc1ccc(C(C)(C)C)cc1 (centres undefined)	24%
CC1N(P(=O)(c2ccccc2)c2ccccc2)CC(O)(c2ccccc2)CC12CC2 (centres undefined)	-3%
CC[C@@H]1CN2CCc3cc(OC)c(OC)cc3[C@@H]2C[C@@H]1C[C@H]1NCCc2cc(OC)c(OC)cc21	-7%
Clc1ccc(COC(Cn2ccnc2)c2ccc(Cl)cc2Cl)cc1 (centres undefined)	28µM*
c1cc2c(cc1C1OC[C@@H]3C(c4ccc5c(c4)OCO5)OCC13)OCO2 (some centres undefined)	22%
CC[C@H]1C2CC3[C@@H]4N(C)c5ccccc5[C@]45C[C@@H](C2[C@H]5O)N3[C@@H]1O (some centres undefined)	-6%
COC(=O)[C@]1(C)CC[C@@]2(C)CC[C@@]3(C)C4=CC=C5C(=CC(=O)C(O)=C5C)[C@@]4(C)CC[C@@]3(C)C2C1 (some centres undefined)	14µM*
CCC1C(=O)OC[C@H]1Cc1cncn1C (some centres undefined)	11%
CC1CC[C@@]2(OC1)OC1C(O)C3C4CC[C@H]5CC(O[C@@H]6O[C@@H](CO)[C@H](OC7OC(CO)C(O)C(OC8OCC(O)C(O)[C@H]8O)[C@@H]7O[C@@H]7OC(CO)[C@H](O)[C@@H](O[C@@H]8OC(CO)C(O)C(O)C8O)C7O)C(O)C6O)C(O)C[C@]5(C)C4CC[C@]3(C)C1C2C (some centres undefined)	7.1µM*
CC[C@@H]1CN2CCc3cc(OC)c(OC)cc3[C@H]2C[C@@H]1C[C@H]1NCCc2cc(OC)c(OC)cc21	-15%[25.7 µM]
SMILES	ERK EGF inh
O=C1CC[C@@]2(O)C3Cc4ccc(O)c5c4C2(CCN3CC2CC2)[C@H]1O5 (some centres undefined)	6%
Cc1cc(/C=C2/C(=O)NC(=O)N(Cc3ccco3)C2=O)c(C)n1-c1ccccc1	6%
CCNC(=O)[C@H]1O[C@@H](n2cnc3c(N)ncnc32)[C@H](O)[C@@H]1O	8.9µM*
C[C@]12CCC(=O)C=C1CCc1ccc(O)cc12	28%
N#Cc1ccc(CN2CC[C@@]3(CCCN(C(=O)Oc4ccccc4)C3)C2)cc1	3%
CC(=O)Oc1c2c(c(CC=C(C)C)c3c1C(=O)C1=CC4CC5C(C)(C)OC(C/C=C(\C)C(=O)O)(C4=O)[C@]15O3)OC(C)(CCC=C(C)C)C=C2 (some centres undefined)	13µM*
CCCCCCC(C)(C)c1ccc([C@@H]2C[C@H](O)CC[C@@H]2CCCO)c(O)c1	-3%
O=C(Oc1ccccc1)N1CCC2(CCCN(Cc3nccs3)C2)CC1	19%
COC(=O)C12CC3=CCC4C(=O)N(c5ccccc5)C(=O)C4C3Cc3ccccc3[C@@H]1CNC2=O (some centres undefined)	0%
c1cc(CN2CCCC3(CCNCC3)C2)ccn1	8%
C=C(C=O)C[C@@H]1C[C@H](O)C2OC3C[C@]4(C)OC5/C=C\CC6OC7C(CC=CCC6OC5CCCC4OC3CC2O1)OC1CC2OC3CC(=O)OC3C[C@@H](C)C[C@@]2(C)OC1C[C@@H]7C (some centres undefined)	4µM*
CCCN1C[C@H](C)N([C@H](c2ccc(C(=O)N(CC)CC)cc2)c2cccc(OC)c2)C[C@H]1C	-7%
N#Cc1cccc(NC(=O)N2CC3(CCN(C(=O)Oc4ccccc4)CC3)C2)c1	-3%

High-throughput results as filed in PubChem.
